Laboratory results taken from ChEMBL document CHEMBL4513216, “Probing the Open Global Health Chemical Diversity Library for Multistage-Active Starting Points for Next-Generation Antimalarials” (ACS Infect Dis, 2020).
In all, about 65,000 compounds went through this assay and about 2,100 (3.2%) showed an effect of 50% or more. The median lay at about -52%. Shown is part of a subset that was picked to be rich in strong results.

System: Plasmodium falciparum
Assay: Screen against P. falciparum Asexual Blood Stage (ABS), at 5uM
Format: functional, Dd2
Conditions: tested at 5 uM

Row | Compound | INHIBITION
1 | CN(C)CCn1nc(C2CCN(Cc3ccccc3)C2)c2cccnc21 (stereo unspecified) | 71.9%
2 | c1ccc(CN2CCOC3CNCC[C@H]32)cc1 (stereo partly specified) | 23.5%
3 | CN1CCOC(CN(C(=O)CN2CCCC2=O)c2nccs2)C1 (stereo unspecified) | -55.7%
4 | CCc1c(C)[nH]c(C2(N)CCCCC2)nc1=O | -26.9%
5 | Cc1cc(-n2cccn2)ccc1CN1CCOCC(CN(C)C)C1 (stereo unspecified) | 73%
6 | Cc1noc(C)c1CN1CC[C@@H]2O[C@H](COCC(C)C)CC[C@@H]21 | -31.3%
7 | Cc1cnc(N2CCC[C@@H]3CN(CC(=O)N(C)C)C[C@@H]32)nc1 | -22.5%
8 | COCCn1ccnc1CN(Cc1ccccn1)Cc1sccc1C | 92.9%
9 | COc1ccc(CC(=O)N2CCN(Cc3ccco3)C[C@@H]2C)cc1 | -22.3%
10 | CC(C)NC(=O)N1CCOC2(CNC2)C1 | -131%
11 | O=C(N1CCCO1)[C@@]12CCO[C@@H]1CCN(Cc1ccccn1)C2 | -110%
12 | CCn1cc(CN2CCCCC2CCn2ccnc2C)cc1C#N (stereo unspecified) | 78.2%
13 | CCN1CCN(c2ccc(C(=O)NCCOC)cc2F)CC1 | -56%
14 | C[C@@H]1C[C@H]2CN(Cc3nccs3)C[C@H]2O1 | -77.8%
15 | COc1cccc(CNc2cc(C)nc(-c3ccncc3)n2)c1OC | 89.3%
16 | CO[C@@H]1CCN(C2CCOCC2)C[C@@H]1Cc1ccccc1 | 80.8%
17 | CN(C)C[C@H]1C[C@@H]2CN(Cc3ccco3)C[C@@H]2O1 | 38.9%
18 | CN(C)C(=O)c1ccc(-c2cccc3c2CCNC3)cc1 | -115%
19 | Cc1cccc(CN2CCO[C@H]3[C@H](Oc4ccccn4)CC[C@@H]32)n1 | -7.66%
20 | CC(C)CNC(=O)N1C[C@@H]2CCCN[C@@H]2C1 | -5.1%
21 | O[C@]12CCNC[C@H]1CN(c1nccc3ccccc13)CC2 | -5.03%
22 | CCC1=N[C@@]2(CC[C@@H]3CN(CC)C[C@@H]32)C(=O)N1C | -47.6%

Row | Compound | INHIBITION
23 | Cc1cccc(CN2C[C@@H]3CN(Cc4ccoc4)CCO[C@@H]3C2)n1 | -60.3%
24 | CO[C@@H]1CCN(S(=O)(=O)N(C)C)[C@@H]2CN(Cc3ccncc3)C[C@@H]21 | -53.3%
25 | c1ccc2sc(N3CCCN(c4ncnc5c4CCNC5)CC3)nc2c1 | 85.2%
26 | CC(C)[C@@H]1CN(C(=O)C2(c3ccccc3)CCN(C)CC2)C[C@H]1N(C)C | 83.7%
27 | O=C1OCCC1N1CCN(C(=O)Cc2c[nH]c3ccccc23)CC1 (stereo unspecified) | -131%
28 | CN(Cc1cccc(O)c1)CC1CCCN(CCc2ccc(Cl)cc2)C1 (stereo unspecified) | 83.5%
29 | COc1ccc2c(c1)c(C(=O)Nc1n[nH]c(C(C)C)n1)cn2C(C)C | 22.8%
30 | Cc1c(Cl)c(C(=O)N2CC(c3cccnc3)C2)nn1C | -53.6%
31 | CN(C[C@H]1CN2CC[C@H]1C[C@@H]2CNC(=O)c1ccco1)c1ccccc1 | 71.2%
32 | CC(=O)C1(c2ccccc2)CCN(C(=O)c2ccn3nnnc3c2)CC1 | -138%
33 | CN(C)CCN1CCC(NC2CSCCc3ccccc32)CC1 (stereo unspecified) | 76.5%
34 | CCCn1cc(C(=O)NCCCC(N)=O)c2ccccc21 | -75%
35 | COCCN1C[C@@H]2[C@@H](OC)CCN(C(=O)Cc3ccccc3)[C@@H]2C1 | -25%
36 | Cc1nc(CC(=O)N(CCN2CCOCC2)Cc2ccco2)c(C)s1 | -135%
37 | CNC(=O)c1ccc2c(c1)C1(CCN(C(C)C)CC1)C(=O)N2 | -45.1%
38 | Fc1cccc(CN2CCC3(CCN3c3ncccn3)C2)c1 (stereo unspecified) | 27.1%
39 | CCOc1cccc(C(C)NC(=O)N2CCC3(CC2)OCCO3)c1 (stereo unspecified) | -117%
40 | Cc1occc1C(=O)N1CCN2C[C@H](Oc3cccnc3)C[C@H]2C1 | -23.4%
41 | Cc1nc(CN2CCO[C@@H]3CC(COc4ccccn4)C[C@H]32)cs1 (stereo partly specified) | -52.4%
42 | CN1CCN(Cc2ccsc2)Cc2cccnc21 | -81%
43 | O=C(CCc1nccs1)N1CCC(C(=O)O)(c2ccccc2)CC1 | -56.3%
44 | COc1cc(C2SCC(=O)Nc3ccsc32)cc(OC)c1OC (stereo unspecified) | -0.914%

Row | Compound | INHIBITION
45 | NC(=O)CCC1CCCN(c2ccnc3cc(F)ccc23)C1 (stereo unspecified) | 83.4%
46 | CN(Cc1cc2cc(F)ccc2[nH]1)c1cc(C2CCCNC2)ncn1 (stereo unspecified) | 84.2%
47 | Cc1cccnc1N1CC2(CCN(Cc3cnn(C)c3)C2)C1 | 23.4%
48 | CC1=N[C@@]2(CC[C@@H]3CN(Cc4ccccc4C)C[C@@H]32)C(=O)N1CC1CC1 | 85.1%
49 | CC(NC1CCCC1)c1ccccc1-n1cccn1 (stereo unspecified) | 81%
50 | COCCN1CCOCC2(C1)CN(C(=O)c1conc1C)CCO2 (stereo unspecified) | -10.5%
51 | CN(C)C(=O)[C@H]1C[C@H]2OCC[C@H]2N(Cc2ccccn2)C1 | -13.3%
52 | CC1CN(C)CCN1C(=O)Cc1cc(Cl)c2c(c1)OCCO2 (stereo unspecified) | -23.7%
53 | CN(C)CCN(C)C[C@H]1CN2CC[C@H]1C[C@@H]2CNC(=O)Nc1ccsc1 | -49.3%
54 | CC1=C(CCN2C[C@H](O)[C@@H](N3CCOCC3)C2)C(C)(C)CCC1 | 78.3%
55 | Cc1cccnc1N1CC2(CCN(Cc3cccnc3)C2)C1 | -50.1%
56 | c1cncc(COC[C@@H]2CCC[C@@]23CNCCO3)c1 | 23.4%
57 | COc1cccc(C2=CCN(CCN3CCCC3=O)CC2)c1 | 12.8%
58 | Cc1ccccc1CN1CCCC1c1cccc(Nc2nccs2)n1 (stereo unspecified) | 84.8%
59 | O=C1CO[C@H]2CN(C3CCOCC3)C[C@H]2N1Cc1ccncc1 | -53.2%
60 | O=S1(=O)CCC(n2cc(C3=CCN(CCN4CCCCC4)CC3)cn2)C1 (stereo unspecified) | 12.6%
61 | CNC(=O)CN1CCO[C@H]2CN(C(=O)c3ccncc3F)C[C@H]21 | -74.6%
62 | O=C(NC1CC1)C1CCN(c2cccc(C(F)(F)F)n2)CC1 | 79.4%
63 | Cc1c(C)n(CC(O)CN2CCC(C)CC2)c2c(Cl)cccc12 (stereo unspecified) | 83%
64 | Cc1nc(C)c(CC(=O)N2CCN(CC(C)C)CC2)c(=O)[nH]1 | -137%
65 | Clc1ccc(COCC2CCN(Cc3ccccn3)CC2)cc1 | 90.7%
66 | O=S(=O)(Cc1ccccc1Cl)NCCCN1CCCC1 | 79.2%

Row | Compound | INHIBITION
67 | Cc1cccc(CN2CC[C@H]3[C@H]2CCN3C(=O)c2cnn(C)c2)n1 | -5.92%
68 | c1cnc2c(c1)CN(C1CCOC1)CCN2CC1CC1 (stereo unspecified) | -73.8%
69 | COc1cccc(CNCc2cccc(Cl)c2)c1O | 85.2%
70 | COc1ncccc1CN1CCC2(CC1)COCCN2C | -36%
71 | COCCN1CCC2(COCc3cnc(-c4ccccc4)nc32)C1 (stereo unspecified) | 31.2%
72 | CC(Cn1ccnc1)NCc1n[nH]c2c1CCC2 (stereo unspecified) | -33%
73 | O=C1CSC(c2ccncc2)c2c[nH]nc2N1 (stereo unspecified) | -101%
74 | OCCN1CCC2(CC1)CC(NCc1ccccn1)c1ccccc1O2 (stereo unspecified) | 70.8%
75 | O=C(c1cccnc1)N1CCO[C@@H]2CNC[C@@H]21 | -20.6%
76 | CCC(=O)NCC(=O)NCC1(c2c(F)cccc2F)CCCC1 | 73.7%
77 | O=C1N(Cc2ccc(F)c(F)c2)CCCC1(O)CNCC1CCCCC1 (stereo unspecified) | 74.1%
78 | CN1CCN(c2ncccn2)CC12CCC(=O)N(CC1CC1)CC2 (stereo unspecified) | -74.4%
79 | Cc1ccc(-c2noc(CC[C@@H]3CCCN4CCCC[C@H]34)n2)nn1 | -74.3%
80 | CN(C)C(=O)CN1CCC2(CCCN(Cc3cccnc3)C2)C1=O (stereo unspecified) | -34%
81 | O=C1N(Cc2cccc(Cl)c2)CCC12CCCNC2 (stereo unspecified) | 80.7%
82 | OCCN1CCC(CNCc2ccc(Br)cc2)CC1 | 86.7%
83 | Cc1noc(C)c1CN1C[C@H](OCC2CC2)[C@H]2OCCC[C@H]21 | -58%
84 | Cc1nc(C(=O)N[C@H]2COC[C@@H]2N2CCCCC2)cs1 | -260%
85 | CN1CCc2c(C#N)c(NCCc3ccccc3)n3cnnc3c2C1 | 70.9%
86 | Cc1ccc(CN2CCC3(CCN(S(=O)(=O)c4ccccc4)C3)C2)o1 (stereo unspecified) | 79.6%
87 | O=C(Cc1ccccc1)N1CCC2(CCN2Cc2ccc(F)cc2)C1 (stereo unspecified) | -12.1%
88 | COc1cc(CNCC(O)c2ccc(F)c(F)c2)cc2c1OCO2 (stereo unspecified) | 78.2%

Row | Compound | INHIBITION
89 | CCNC(=O)[C@@H]1CN(Cc2ccccc2)C[C@H]1C(=O)c1ccc(F)cc1 | -30.5%
90 | COCCN1CCN(c2ccc(C)nn2)Cc2cccnc21 | -2.72%
91 | Fc1cnc(N2CCN3C[C@H](Oc4cccnc4)C[C@H]3C2)nc1 | -61.4%
92 | Cc1ccccc1C1(C(=O)NCCN2CCCC(C)C2)CCOCC1 (stereo unspecified) | 88.1%
93 | CCN1CC2(CC1=O)CN(Cc1ccccn1)CCN(C(C)=O)C2 (stereo unspecified) | -40.2%
94 | Cc1c(CNC2CCN(c3ccccc3OC(F)F)C2)cnn1C (stereo unspecified) | 71%
95 | COC(=O)C(CO)NC(=O)c1cn(Cc2ccccc2F)nn1 (stereo unspecified) | -19.2%
96 | CC(C)CC(=O)N1CCC2(CC1)OCCO2 | -80.4%
97 | Cc1nc(CN2CC[C@H]3C[C@H](c4ccncn4)O[C@@H]3C2)cs1 | -62.5%
98 | CCC(NCc1ccccc1C)c1ccccc1OCC(=O)NC (stereo unspecified) | 80%
99 | CC(=O)N(c1ccc(F)cc1)c1nc(CN2CCCC2C(C)C)cs1 (stereo unspecified) | 90.3%
100 | Cc1ccccc1CNCC(O)c1ccc(OC(C)C)cc1 (stereo unspecified) | 92.4%
101 | Cc1ccc2c(CC(=O)N(C)CCN(C)C)c(C)[nH]c2c1C | -86.5%
102 | CN(C)CCN1CCCC12CCN(C(=O)c1ccncc1)CC2 | -98.9%
103 | CN(CCc1ccc(F)cc1)Cc1nc2c(cnn2C)c(=O)[nH]1 | -97.7%
104 | CN1CCC2(CC1)CNC(=O)c1ccccc1O2 | -102%
105 | Cc1ccccc1CC(=O)N1CCN(C2CCOC2=O)CC1 (stereo unspecified) | -126%
106 | OCCN1CCC(c2cncc(-c3cccc(Cl)c3)n2)CC1 | 71.1%
